# Sampled rows, rich in hits. Any-hit rate of the full collection: about 5.3%.
# PostGolgi ctrl: growth of the yeast control strain, post-Golgi counter-screen; 5% of 98,000 active; AID 738; inhibition, % at 10 µM; efflux-deficient yeast background strain, growth absorbance A615, 16 h
# Measles CPE: protection of cells from measles virus. protection (pct of control), % at 4 µM. 1.5% of 140,000 active. Measles virus-infected cells, CPE protection, absorbance; in the data active means protection mostly above about 24%, no sharp cut-off; inactive means mostly below about 26%
# MT1-MMP txn act: MT1-MMP promoter transcription activation; HT1080 MT1-MMP promoter luciferase reporter, luminescence, overnight; stronger effect = higher value; activation factor at 10 µM; 0.16% of 86,000 active; AID 750;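 active means activation factor of at least 2 for MT1-MMP transcription at 10 µM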
# PostGolgi yeast: growth inhibition of a yeast mutant, post-Golgi transport screen; inhibition, % at 10 µM; 0.9% of 98,000 active; post-Golgi transport phenotypic cell assay; AID 739;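 further: yeast cells grown in 1536-well plates; yeast grown about 18 h at 30C before absorbance read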
# * = called active by the depositor; x = not tested or not shown. Unless noted, no stated cut-off is given here; in the data, active means inhibition above about 30%; inactive means the rest.
SMILES,PostGolgi ctrl,Measles CPE,MT1-MMP txn act,PostGolgi yeast
CCc1cccc(NC(=O)NC(=O)Cn2nnc(C(=O)OC)c2C(=O)OC)c1,x,9,x,x
CCCc1ccc(-c2ccc(F)c(N)c2)nc1,23,9,x,9
Cc1cccc(NC(=S)NC(NC(=O)c2ccco2)C(Cl)(Cl)Cl)c1 (centres undefined),-2,8,1.1,-8
Cn1c(=O)c(C(=O)COC(=O)c2cc(-c3ccccc3)nc3ccccc23)c(N)n(Cc2ccccc2)c1=O,x,25*,1.1,x
Cc1cccc(CS(=O)(=O)Cc2ccc(C(=O)NCC3CCCO3)o2)c1 (centres undefined),8,7,1,19
CCN(CC)c1ccc(/C=C(/C#N)c2nc3ccccc3[nH]2)c(OC(C)C)c1,11,7,x,2
Cc1ccc2cc(C=C(C#N)C#N)c(N3CCCCC3)nc2c1,36*,12,x,-3
O=C(N/C=N/OCc1ccc(Cl)cc1Cl)NOCc1c(Cl)cccc1Cl,7,4,x,5
CCc1cccc(NS(=O)(=O)c2ccc3c(c2)oc(=O)n3C)c1,31*,9,1.2,-1
Cc1cccc(N2CCN(C(=O)C3CCCCC3)CC2)c1C,34*,2,1,13
COC(=O)c1ccc(C(NC(=O)OCc2ccccc2)/C(C)=C/[C@@H](C)C(=O)O)cc1 (some centres undefined),x,x,1.2,x
CS(=O)(=O)c1nc(-c2ccccc2)cc(-c2ccccc2)c1C#N,54*,5,1.1,2
O=[N+]([O-])c1cc(S(=O)(=O)C(F)(F)F)ccc1Sc1nc2ccccc2s1,92*,1,x,41*
COc1ccccc1-c1nnc(SCc2nc3ccccc3s2)n1C,6,8,1.3,0
CC(C)Cn1c(SC(C)C(=O)Nc2ccc(N3CCOCC3)cc2)nc2ccccc21 (centres undefined),x,6,x,x
C=CCNC(=O)c1onc(CSc2ccccc2C)c1C(=O)O,6,7,x,-4
N#CC(c1ccccc1)c1ccc2c(C(F)(F)F)cc(C(F)(F)F)nc2n1 (centres undefined),51*,13,1,5
CCOc1ccc(S(=O)(=O)NCc2ccccn2)cc1,30*,9,1.2,-11
Cc1n[nH]c(C)c1S(=O)(=O)N1CCCC(C(=O)N2CCN(c3ccc(Cl)cc3)CC2)C1 (centres undefined),44*,13,1.3,17
Cc1ccc(Nc2nc(N)c([N+](=O)[O-])c(NCc3ccco3)n2)cc1C,x,7,x,x
CC(C)=CC(=O)OCC(=O)Nc1cc([N+](=O)[O-])ccc1F,x,5,x,x
Cc1cc(NS(=O)(=O)c2ccc(NC(=O)C(C)Oc3ccc(Cl)cc3)cc2)no1 (centres undefined),4,6,1.3,0
COc1ccccc1CNC(=O)c1oc2ccc(S(=O)(=O)N3CCCC3)cc2c1C,31*,15,1.1,1
O=C(Nc1cnn(Cc2ccccc2)c1)NC12CC3CC(CC(C3)C1)C2,-1,23*,x,3
CCOC(=O)C1=C(c2ccccc2)NC(SCC(=O)Nc2cccc(C)c2)=C(C#N)C1c1ccco1 (centres undefined),1,14,1.1,-20
SMILES,PostGolgi ctrl,Measles CPE,MT1-MMP txn act,PostGolgi yeast
O=C(NCC(=O)N1CCC(N2CCCCC2)CC1)C1CCCCC1,30*,2,1.4,-11
CCC1=C2CC[C@H]3C(=O)N(C)C(=O)[C@H]3[C@H]2[C@@]2(C)C(=NCc3ccccc3)OC(=O)N2C1=O,x,x,1.1,x
COc1ccc(OC)c(NC(=O)Cc2coc3ccc4ccccc4c23)c1,35*,17,1.2,-1
Cc1c(NC(=O)C(C)OC(=O)c2cccs2)c(=O)n(-c2ccccc2)n1C (centres undefined),x,17,x,x
O=C1C2C3C=CC(C3)C2C(=O)N1/N=C/c1cn(Cc2ccc(F)cc2)c2ccccc12 (centres undefined),37*,15,x,-11
CCOC(=O)N1CCN(C(=O)C(CC)n2nc(C)c3sc4ccccc4c3c2=O)CC1 (centres undefined),28,19,1.1,-2
O=S(=O)(c1ccccc1)N1CCN(CC(O)COc2ccc3c(c2)CCC3)CC1 (centres undefined),23,31*,x,1
COc1ccc(C2=Nn3c(nnc3-c3ccco3)SC2)cc1,45*,14,1,21
COc1cccc(NC(=O)c2ccccc2-c2nc(-c3ccccc3)no2)c1,42*,5,1.4,-3
Cc1cc(C)nc(NN=C(c2ccccc2)c2ccccc2)n1,x,14,x,x

# Screening data deposited in PubChem by several laboratories.
